# Reference: PubChem BioAssay AID1345082 (National Center for Advancing Translational Sciences (NCATS), 2018)
# The whole screen tested about 94,000 compounds, of which about 4,000 (4.3%) were called active. Where a call stands in place of a potency, no number is given. Another 29% or so got no clear call; they are omitted. Calls come from the whole dose curve; as a rule, active = well fitted inhibition curve with a large enough effect; inconclusive = small, poorly fitted or top-dose-only effect; inactive = no such curve, though single readings can be large or run the other way. For the sample, actives were picked, then their nearest neighbours and some compounds at random.
# Assay: Cytotoxic Profiling in NIH 3T3 Cell Line of Diverse Libraries Using Quantitative High-Throughput Screening; note: nearly all actives have a fitted effect of over 55% in size
# Settings: NIH 3T3 viability, CellTiter-Glo ATP luminescence, 48-72 h; series mostly up to 96.7 µM
# Procedure, shortened: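 ATP-dependent luminescence (CellTiter-Glo) served as the viability signal for NIH 3T3 cells treated with compound for 48 or 72 hr at 37 °C.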
# Potency is the fitted concentration of half-maximal effect.
row,SMILES,Potency
1,COc1ccc(-c2cc(N3CCCN(C(=O)c4ccc(C)cc4)CC3)n[nH]2)cc1,inactive
2,Cc1oc2ccn(Cc3ccccc3F)c(=O)c2c1C(=O)NCCCN1CCCCC1C (stereo not given),39.8 µM (active)
3,C=CCOC(=O)Nc1nc2c(s1)C[C@@H]1[C@](C)(CO)[C@H](O)CC[C@@]1(C)[C@@H]2CC(=O)N(CC)CC,inactive
4,COc1cccc([S+](=O)([O-])N2CCCC3(CC(c4ccccc4)=NO3)C2)c1 (stereo not given),inactive
5,COc1ccc(-c2cccc(C(=O)N3CCC(NC(=O)c4ccc(C(F)(F)F)cc4)CC3)c2)nn1,inactive
6,COCCC1(NC(=O)C2CCOCC2)CCN(C(=O)C2COc3ccccc3O2)CC1 (stereo not given),inactive
7,COc1cccc(CCC(=O)N2CCCC2c2nc(C3CCOCC3)no2)c1 (stereo not given),inactive
8,Cc1noc(C2CC3(CCN(C(=O)c4sc(C)nc4C)CC3)CN2C)n1 (stereo not given),inactive
9,CC(C)Cc1ccc(CN2CCC3(CC2)Cc2ccccc2CNC3=O)cc1,25.1 µM (active)
10,Cc1ccccc1CN1CCC(N2CCCC(C(=O)NC3CC3)C2)CC1 (stereo not given),inactive
11,CC(C)(C)CC(=O)NC1CCN(c2cnn(CC3CC3)c(=O)c2)CC1,inactive
12,CCCNC(=O)N1CCC(Cn2c(C)cnc2-c2cccnc2)CC1,inactive
13,CC(CO)Nc1ncnc2c1CN(C1CCCNCC1)C(=O)CN2C (stereo not given),inactive
14,O=C1NC2(CCCN([S+](=O)([O-])c3ccccc3)C2)COc2ccccc21 (stereo not given),22.4 µM (active)
15,CCN1CCN(C(=O)C2CCCCN2Cc2ccc(-c3cc(F)ccc3OC)cc2)CC1 (stereo not given),35.5 µM (active)
16,CCn1c(=O)c2ccnn2c2ccc(C(=O)NCc3ccc(N4CCOCC4)cc3)cc21,inactive
17,Cc1ccc(CCN2C[C@]34C=C[C@H](O3)C(C(=O)N(C)Cc3nccn3C)C4C2=O)cc1 (stereo not given in full),inactive
18,COC1CN(C2CCN(C(=O)C3CCC3)CC2)C12CCOCC2 (stereo not given),inactive
19,COc1cccc(-c2ccc(CN3CCCC(NC(=O)NC4CCCC4)C3)cc2)c1 (stereo not given),inactive
20,CCN1CC(C(=O)NCC2(c3ccccc3F)CCCC2)CC1=O (stereo not given),inactive
21,COCc1nncn1C1CCN(C(=O)c2ccccc2F)CC1,inactive
22,CC1=C[C@@H](CNCC(C)C)[C@H](C(C)C)C[C@H]1Cc1nc2c(C)cccc2[nH]1,39.8 µM (active)
23,CNC(=O)N1CCc2nc(N3CCOCC3)[nH]c(=O)c2CC1,inactive
24,COc1ccc(-c2ccc(C(=O)NCc3ccc(F)cc3)cc2)nn1,inactive

row,SMILES,Potency
1,CN(C)C(=O)C1CN(C(=O)C2CCCC2)CC12CCOCC2 (stereo not given),inactive
2,CN(C)S(=O)(=O)N1CCCOCCNC(=O)[C@@H]2CCC[C@@H]21,inactive
3,O=C(CSc1ccncc1)N1CCCC(O)(CN2CCCC2)C1 (stereo not given),inactive
4,N[C@@H]1CC[C@H](C(=O)N2CCN(CCCOc3ccc(F)cc3)CC2)C1,inactive
5,CCNC(=O)O[C@@H]1CO[C@H]2[C@@H]1OC[C@@H]2NC(=O)c1cccc(C(=O)OC)c1,inactive
6,O=C(Nc1ccccc1)O[C@@H]1CO[C@H]2[C@@H]1OC[C@@H]2NS(=O)(=O)c1cccc2cccnc12,inactive
7,COc1ccccc1-c1onc(C)c1C(=O)NCCC(c1ccccc1)c1ccccc1,31.6 µM (active)
8,Cc1cnc(C2CCC2)n1CCNS(=O)(=O)c1cc(F)ccc1F,inactive
9,CCc1cc(C(=O)N2CCC(Oc3ccccc3)(C(=O)O)CC2)cs1,inactive
10,COCCC1(NC(=O)c2ccccc2)CCN(Cc2ccc(F)cc2F)CC1,inactive
11,COc1cccc(CNC(=O)c2cc(-c3ccc(Cl)nc3)nc3c2cnn3C)c1,inactive
12,COc1ccc(C(C)NC(=O)CN2C(=O)C(c3ccccc3)=NC2(C)C)cc1 (stereo not given),inactive
13,O=C(NCCc1ccccc1)c1ccc2c(c1)OCCN(CCC(F)(F)F)C2,inactive
14,O=C1C(N2CCN(S(=O)(=O)c3ccccc3)CC2)CCN1CCc1ccccc1 (stereo not given),inactive
15,CC(C)(C)c1csc(NC(=O)c2ccc3c(c2)OCCN(C2CCC2)C3)n1,79.4 µM (active)
16,COc1ccc(OCC2CCN(CC3(O)CCCNC3)CC2)cc1 (stereo not given),44.7 µM (active)
17,COc1ccc2nc3n(c2c1)[C@@H](CNC(=O)c1cnccn1)COC3,inactive
18,Cc1ccc(C2Cn3nnc(-c4noc(-c5ccccc5C)n4)c3CO2)cc1 (stereo not given),inactive
19,COc1ccc(-c2cc(N3CCN(C(=O)c4ccncc4)CC3)n[nH]2)cc1,inactive
20,CC(NC(=O)c1ccc(CN2C(=O)NC3(CCOCC3)C2=O)cc1)c1ccccc1 (stereo not given),inactive
21,Cc1nc(-c2cn(C3CCCN(C(=O)c4sccc4C)C3)nn2)no1 (stereo not given),inactive
22,Cc1cc(C)c(-c2nc3ncccc3[nH]2)[nH]1,inactive
23,Cc1ccc(-c2cccc(CN3CCCC(NC(=O)c4ccc(Cl)cc4)C3)c2)cc1Cl (stereo not given),inactive
24,O=C(NCc1ccncc1)c1csc(N2CCN(c3ccccc3F)CC2)n1,inactive

row,SMILES,Potency
1,CC(C)CNC(=O)c1nnn2c1COC(c1ccc(Br)cc1)C2 (stereo not given),inactive
2,Cc1cc(C2CCCN2C(=O)c2ccc(F)c(F)c2)on1 (stereo not given),inactive
3,CC(=O)N1CCC(C(=O)NCC2CCN(c3cc(-c4ccc(C)cc4)[nH]n3)CC2)CC1,inactive
4,O=c1[nH]c(C2CCCN(Cc3ccccn3)C2)nn1-c1ccc(Cl)cc1 (stereo not given),3.16 µM (active)
5,COCCNC(=O)C[C@@H]1C[C@H]2O[C@H](CNC3CCN(C)CC3)[C@@H](O)[C@H]2O1,inactive
6,COCC(=O)Nc1nc2c(s1)C[C@@H]1[C@](C)(CO)[C@H](O)CC[C@@]1(C)[C@@H]2CC(=O)NCCN1CCOCC1,inactive
7,COC[C@H]1NC(=O)CC[C@H]1C(=O)NCc1cccc(C(F)(F)F)c1,inactive
8,O=C(c1ccc(C(F)(F)F)cc1)N1CCCC2(CC(c3ccccn3)=NO2)C1 (stereo not given),inactive
9,Cc1cc(N2CCC3(CC2)CC(c2ccccc2)C(=O)N3C)ncn1 (stereo not given),79.4 µM (active)
10,Cc1cc(=O)n(CC(=O)Nc2cccc(Cl)c2C)c(N2CCc3ccccc3C2)n1,inactive
11,Cc1ccc(C2Cn3nnc(C(=O)N4CCC(C(=O)NCc5cccnc5)CC4)c3CO2)cc1 (stereo not given),inactive
12,Cn1nc2n(c1=O)CCN(S(=O)(=O)c1ccc(C#N)cc1)CC2,inactive
13,CN(C)CCN(C)C(=O)c1ccc2c(c1)NC(C)(COc1ccc3[nH]ccc3c1)CO2 (stereo not given),79.4 µM (active)
14,Cc1ccc(C(=O)N2C[C@@H](CO)[C@H](c3ccncc3)C2)c(C)c1,inactive
15,CCOc1ccccc1C1NC(=O)N(CC(=O)Nc2ccc(C)c(C)c2)C2=C1C(=O)OC2 (stereo not given),inactive
16,NCc1ccc(-c2cncnc2)cc1,inactive
17,CC1(C(=O)NCC2CCCO2)CCCc2cnc(Nc3ccccc3)nc21 (stereo not given),inactive
18,Cc1ccc(-c2cc3c(=O)n(CCNC(=O)Cc4c[nH]c5ccccc45)ccn3n2)cc1C,inactive
19,CCc1noc(-c2cccn3c(CNC(=O)C(CC)c4ccccc4)nnc23)n1 (stereo not given),inactive
20,Cc1ccc(NC(=O)N[C@@H]2C=C(C(=O)NCCC(N)=O)C[C@@H](O)[C@@H]2O)cc1,inactive
21,COc1ccccc1CNC(=O)c1nn(CC2CC2)c2c1CNCC2,inactive
22,O=C(CN1C(=O)C(c2ccccc2)=NC12CCCC2)Nc1ccc2c(c1)OCCO2,inactive
